High-throughput results (PubChem)
NS1 function inh = influenza NS1 inhibition; Potency, µM (top dose mostly 46.1 µM), without a hit: top-dose activity, positive = more growth; 0.4% of 270,000 active; calls by dose curve; note: actives are rising curves; nearly all actives have a fitted effect of over 50% in size
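Recovery from NS1-induced slow growth read by OD600 in budding yeast switched to galactose assay medium (pH 6.0, -URA) at 1:100 dilution. Compound 23 nl per well; the matching strain lacking NS1 serves as control.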
Pf growth 96h = inhibits malaria parasite growth, 96 h; P. falciparum luciferase reporter growth, 96 h; Potency, µM (series often up to 28.7 µM), without a hit: top-dose activity change, negative = inhibition, usual class: inhibitors; 6.9% of 320,000 active; AID 504834; note: % is set by controls: 0 for no effect and ±100 for the full control effect
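Readout is luminescence from an integrated firefly luciferase in P. falciparum. Red cells, 2% hematocrit and 0.05% parasitemia final, were cultured with compound through two parasite generations (96 hours) at 37 C, 5% CO2.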
Pf growth 48h = inhibits P. falciparum growth in the first generation, 48 h. P. falciparum luciferase growth in erythrocytes, 48 h. Potency, µM (top dose mostly 28.7 µM), for the others: at the top dose activity change, negative = inhibition, hits mostly inhibitors. 5.9% of 310,000 active; note: % is set by controls: 0 for no effect and ±100 for the full control effect
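Read-out is firefly luciferase luminescence from an integrated reporter in P. falciparum, so falling signal marks reduced parasite growth. Infected erythrocytes were at 2% hematocrit and 0.1% parasitemia (final) in Albumax-supplemented RPMI 1640.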
Sm TGR inh = blocks Schistosoma mansoni thioredoxin glutathione reductase; Q962Y6; purified TGR, DTNB reduction, TNB absorbance 405 nm; Potency, µM (titrated, usually from 114 µM), for the others: at the top dose activity change, negative = inhibition, hits mostly inhibitors; 3% of 360,000 active; note: % is set by controls: 0 for no effect and ±100 for the full control effect; nearly all actives have a fitted effect of over 60% in size
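Kinetic colorimetric format: TGR-catalysed, NADPH-driven DTNB reduction monitored via TNB absorbance. Enzyme dispensed at 20 nM; compound exposure 15 min at room temperature before reaction start.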
AMA1-RON2 inh = inhibitors of Plasmodium falciparum AMA1-RON2 interaction | AID 720542 | AlphaScreen AMA1-biotinylated RON2 peptide binding | 0.2% of 360,000 active | Potency, µM (titrated, usually from 58.2 µM), for inactives: at the highest dose activity change, negative = inhibition, most hits filed as inhibitors;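 note: 0% = vehicle wells and -100% = peptide control; nearly all actives have a fitted effect of over 45% in size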
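AMA1 (3D7) with his tag at 25 nM final met compounds first, then biotinylated RON2 peptide at 25 nM; detection used donor plus acceptor beads, 10 µg/mL apiece, read by AlphaScreen after 30 min at room temperature.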
* = called active by the depositor; u = inconclusive; x = no result given; [ ] = another dose, or the depositor's remark. Sampled rows, rich in hits. Any-hit rate of the full collection: about 11%. Unless noted, calls come from the whole dose curve; as a rule, active = well fitted curve in the direction sought with a large enough effect; inconclusive = small, poorly fitted or top-dose-only effect, or another doubt; inactive = no such curve, though single readings can be large; an effect the other way counts as inactive or inconclusive. Potency is the fitted concentration of half-maximal effect.

SMILES | NS1 function inh | Pf growth 96h | Pf growth 48h | Sm TGR inh | AMA1-RON2 inh
CCOC(=O)CSc1nc2c(sc(=S)n2Cc2ccco2)c(=O)n1-c1ccc(F)cc1 | u | 36.3% | 10.4µM* | -10.3% | -9.0%
CCN1C(=O)[C@H]2[C@@H](c3ccc(-c4ccc(F)cc4)c(OC)c3)N[C@@](CC(C)C)(C(=O)OC)[C@H]2C1=O | x | 2.62µM* | 2.33µM* | 39.8µM* | x
O=c1[nH]c2ccc(N/C(=N/S(=O)(=O)c3ccccc3)c3ccccc3)cc2[nH]1 | 8.8% | 4.15µM* | -8.0% | 1.1% | -19.4%
Cc1cc(C)cc(OC(C)C(=O)Nc2ccc3c(c2)n(C)c(=O)n3C)c1 (stereo not given) | -10.5% | 0.928µM* | -5.5% | -23.3% | 0.0%
O=C(CN1C(=O)/C(=C\c2ccccc2Br)Oc2ccccc21)NCCCN1CCOCC1 | -0.9% | 2.33µM* | -4.2% | -8.9% | -1.3%
COCCn1c(C)cc(C(=O)CSc2nnc(-c3cccnc3)n2-c2ccccc2F)c1C | 5.1% | -26.8% | 10.4µM* | u | 18.4%
COc1ccc2nc(Sc3c([N+](=O)[O-])nc(C)n3Cc3ccccc3)[nH]c2c1 | 0.7% | u | 22.5% | -54.3% | -3.1%
O=C(NNC(=O)C1CCN(c2ncccn2)CC1)c1ccc(F)cc1 | -6.1% | -15.7% | 3.9% | 2.5% | 27.8%
CC(C)NC(=O)C12CC3CC(C1)CC(C(=O)NC(C)C)(C3)C2 | x | 36.2% | 15.0%[5.75 µM] | 7.0% | -5.4%
CCOC(=O)C[N+](C)(C)CCOC1CC2CCC1(C)C2(C)C (stereo not given) | -0.3% | 0.3% | 2.08µM* | x | 6.7%
C#CCNC(=O)C1=C[C@H](C2CC2)C[C@H](OCCCCO)O1 | -4.8% | 9.9% | -7.1% | 44.7µM* | 7.8%
O=C(Nc1nnc(-c2ccco2)o1)c1ccc([N+](=O)[O-])s1 | 3.1% | 11.7µM* | -23.2% | 28.2µM* | 63.1%
Cc1cccc(N2CCN(C(=O)C3CCN(C(=O)c4cc5sccc5n4C)CC3)CC2)c1C | x | x | x | -2.4% | x
Cn1c(SCCCC(=O)c2ccccc2)nnc1-c1ccncc1 | 2.2% | -1.2% | -17.4% | 0.0% | -2.8%
COCCN1CCN(C(=O)C2CCC(=O)N(CCc3ccccc3)C2)CC1 (stereo not given) | 4.3% | 9.28µM* | 42.5% | -6.4% | -1.1%
CCOC(=O)c1ccc(N2C(=O)CC(N(C)CCc3ccc(OC)c(OC)c3)C2=O)cc1 (stereo not given) | -129.7% | x | u | 44.7µM* | 4.3%
Cc1cccc(NC(=O)c2ccccc2Br)n1 | -11.7% | 11.7µM* | x | -9.4% | 44.2%
O=C(/C=C/c1ccccc1[N+](=O)[O-])Oc1ccccc1 | -5.1% | 20.3% | 16.3% | 5.3% | x
CCN(CC)S(=O)(=O)c1ccc(NC(=O)Cc2cccs2)cc1 | x | 9.6% | -9.2% | -17.3% | 4.8%
COc1cc(NC(=O)[C@H]2CCCN2S(=O)(=O)c2cccc3cccnc23)cc(OC)c1OC | x | u | u | 0.5% | 6.0%
COC(=O)CCC(=O)OC1(C)C(=O)C2=COC(c3ccc(OC)cc3)=CC2=C(Br)C1=O (stereo not given) | -52.4% | 62.2% | 43.1% | 7.94µM* | u
CC(C)COc1ccc(C(=O)N/C(=C\c2cccc([N+](=O)[O-])c2)C(=O)O)cc1 | 6.7% | 11.0% | -6.6% | -1.8% | 1.1%
CCCCc1oc2ccccc2c1C(=O)c1cc(I)c(OCCN(CC)CC)c(I)c1 | u | 4.15µM* | 8.28µM* | x | -16.9%
CCc1nc2ccc(C(=O)NCCNC(C)=O)cn2c1N(CCC(C)C)CCN(C)C | x | x | x | x | 9.2%
O=C(NCc1cccs1)c1ccc2c(=O)n3nc(Nc4ccccc4)sc3nc2c1 | x | x | x | -1.3% | x
SMILES | NS1 function inh | Pf growth 96h | Pf growth 48h | Sm TGR inh | AMA1-RON2 inh
Cn1c(=O)c(C(=O)NNC(=O)c2ccccc2Br)c(O)c2ccccc21 | -104.0% | 2.08µM* | 6.5% | -3.5% | 65.6%
Cc1ccc(C2C(C(=O)c3cc4ccccc4o3)=C(O)C(=O)N2c2cc(C)on2)cc1 (stereo not given) | 9.6% | -16.1% | u | -27.5% | 7.7%
Cc1ccccc1-c1noc(-c2ccc(N3CCCC3)c([N+](=O)[O-])c2)n1 | x | x | x | -1.3% | x
CCCCC(=O)c1ccc(O)cc1 | 5.8% | x | 32.5% | -17.1% | 2.6%
COc1ccc(-c2cc(C(=O)NCCc3ccc(S(N)(=O)=O)cc3)c3ccccc3n2)cc1 | x | -8.8% | 80.9% | 4.0% | 1.0%
O=C(O)c1cccc(NC(=O)c2cc(NC(=O)c3ccccc3)cc(NC(=O)c3ccccc3)c2)c1 | 29.5% | 8.28µM* | 40.3% | -0.7% | -4.5%
N#CC1=C2SCN(Cc3ccco3)CN2C(=O)CC1c1c(F)cccc1Cl (stereo not given) | -26.6% | 77.7% | x | 44.7µM* | 3.0%
Cn1c(N2CCN(C(c3ccccc3)c3ccccc3)CC2)nc2ccccc21 | -52.2% | 13.1µM* | u | 11.6% | -16.3%
CC(C)(C)NC[C@@H](O)COc1ccccc1C1CCCC1 | x | 2.28µM* | 2.87µM* | x | x
O=C(c1cnn2c(C(F)(F)F)cc(-c3cccs3)nc12)N1CCN(Cc2ccccc2)CC1 | -43.4% | u | 2.33µM* | -27.0% | -2.3%
COCCCNC(=O)Cn1c(=O)n(-c2ccc(C)c(C)c2)c(=O)c2c3c(sc21)CCCCC3 | x | x | x | 89.1µM* | x
O=C(CN1C(=O)NC2(CCCCC2)C1=O)Oc1ccc2c(C(F)(F)F)cc(=O)oc2c1 | x | -10.3% | 8.8% | 39.8µM* | 5.4%
Cc1ccccc1NC(=O)C1Cc2ccccc2CN1C(=O)c1ccco1 (stereo not given) | 7.9% | -27.0% | -21.9% | 11.2µM* | 4.0%
NC(=O)c1ccc[n+](Cc2ccc(-c3ccccc3)cc2)c1 | 2.0% | 7.38µM* | x | 3.7% | 9.3%
COc1ccc(/C=C2/C(=O)N(Cc3ccco3)C(=O)N(C(C)C)C2=O)cc1 | 8.7% | -4.6% | 0.2% | -2.2% | -3.6%
S=C(NCCc1ccccc1)N1CCN(C23CC4CC(CC(C4)C2)C3)CC1 | x | 88.6% | 9.28µM* | 10.6% | -18.9%
O=C(CN(C(=O)c1csnn1)c1ccc(F)c(Cl)c1)NC1CCCC1 | 18.4% | u | -16.8% | -4.6% | -4.9%
